Test [1] in a line: ATG_PPRE_CIS: Attagene CIS-FACTORIAL HepG2 Assay for human Peroxisome Proliferator-activated Response Element (PPRE) (AID 2282958). As to conditions: HepG2 PPRE cis-element reporter, Attagene transcription factor profiling; actives raise or lower the signal. The procedure, abridged: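 After human HepG2 hepatoma cells were transiently transfected with cis-promoter reporter constructs, they were exposed to test chemicals for 24 hours. Reporter RNA was then reverse-transcribed, PCR-amplified, FAM-labeled, HpaI-digested and quantified by capillary electrophoresis.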

The nature of test [2]: ATG_RORE_CIS: Attagene CIS-FACTORIAL HepG2 Assay for human RAR-related Orphan Receptor Element (RORE) (AID 2282959). As to conditions: HepG2 Attagene cis-factorial RORE reporter, mRNA; actives raise or lower the signal. The procedure, abridged: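 Measured here: transcript induction of a cis-regulated reporter in HepG2 cells transiently transfected via FuGene 6. After 24 h, RNA was processed by RT-PCR and fluorescent capillary electrophoresis; DMSO defined baseline activity.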

Test [3] in a line: ATG_Sox_CIS: Attagene CIS-FACTORIAL HepG2 Assay for human SRY-box transcription factor (SOX) (AID 2282960). As to conditions: HepG2 Attagene cis-factorial SOX reporter, mRNA; actives raise or lower the signal. The procedure, abridged: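 Using transiently transfected HepG2 cells, reporter transcription driven by cis elements was assessed 24 h after dosing. Signal was fluorescence of capillary-separated RT-PCR products, with DMSO defining baseline activity.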

Test [4] concerns the target Transcription factor Sp1 (Homo sapiens) (UniProt P08047). Nature of the test: ATG_Sp1_CIS: Attagene CIS-FACTORIAL HepG2 Assay for human Specificity Protein 1 (Sp1) (AID 2282961). To be noted: HepG2 Sp1 cis-reporter transcription, actives raise or lower the signal. The procedure, abridged:
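After transient transfection of HepG2 cells with cis-promoter reporter units and 24 h chemical treatment, reporter transcripts were quantified by RT-PCR and capillary electrophoresis fluorescence. Gain- and loss-of-signal fitted against DMSO.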

Test [5] can be described thus: ATG_SREBP_CIS: Attagene CIS-FACTORIAL HepG2 Assay for human Sterol Regulatory Element Binding (SREBP) (AID 2282962). To be noted: HepG2 Attagene cis-factorial SREBP reporter, mRNA; actives raise or lower the signal. The procedure, abridged:
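Values derive from bidirectional curve fitting with DMSO as baseline. The underlying measurement is reporter mRNA from cis-element-regulated units in transiently transfected HepG2, quantified by RT-PCR and capillary electrophoresis after 24 h exposure.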

The nature of test [6]: ATG_TA_CIS: Attagene CIS-FACTORIAL HepG2 Assay for human TA Basal Promoter (AID 2282964). To be noted: HepG2 Attagene CIS-factorial TA basal promoter reporter; actives raise or lower the signal. The procedure, abridged:
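Background internal-marker endpoint from a 52-component HepG2 cis-reporter panel. Cells treated 24 h; reporter transcripts quantified via RT-PCR and CE fluorescence against DMSO baseline.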

Test [7] in a line: ATG_TCF_b_cat_CIS: Attagene CIS-FACTORIAL HepG2 Assay for human T-Cell-Factor with beta-catenin (TCF/b-cat) (AID 2282965). As to conditions: HepG2 TCF/beta-catenin cis-reporter transcription, actives raise or lower the signal. The procedure, abridged: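 Measured: reporter mRNA in HepG2 transiently transfected with cis-promoter reporter units, 24 h after chemical addition. Fitting was bidirectional, DMSO as negative control.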

Test [8] can be described thus: ATG_TGFb_CIS: Attagene CIS-FACTORIAL HepG2 Assay for human Transforming Growth Factor (TGF) (AID 2282967). To be noted: HepG2 Attagene CIS TGFb reporter, mRNA transcription; actives raise or lower the signal. The procedure, abridged: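 Liver HepG2 line, cis-factorial reporter panel, 24 h dosing. Quantitation: RT-PCR products labeled with 6-FAM, cut with HpaI, resolved by capillary electrophoresis; DMSO-referenced bidirectional analysis.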

Test [9] is described as follows: ATG_VDRE_CIS: Attagene CIS-FACTORIAL HepG2 Assay for human Vitamin D Receptor Element (VDRE) (AID 2282968). To be noted: HepG2 VDRE cis-reporter transcription, actives raise or lower the signal. The procedure, abridged: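 Readout is VDRE-driven reporter mRNA reflecting endogenous factor activity in human HepG2 cells, sampled 24 h post-dose. Quantification used labelled RT-PCR products separated by capillary electrophoresis; bidirectional analysis relative to DMSO.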

The target in test [10] is X-box-binding protein 1 (Homo sapiens) (UniProt P17861). The test can be described thus: ATG_Xbp1_CIS: Attagene CIS-FACTORIAL HepG2 Assay for human X-box Binding Protein 1 (XBP1) (AID 2282972). As to conditions: HepG2 XBP1 cis-element reporter, Attagene multiplex; actives raise or lower the signal. The procedure, abridged: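 Human hepatoma HepG2, cis-element reporter system, 24 h treatment; mRNA quantified by RT-PCR/CE fluorescence; fit relative to DMSO.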
Sequence of X-box-binding protein 1 (Homo sapiens) (P17861 whole entry, looked up): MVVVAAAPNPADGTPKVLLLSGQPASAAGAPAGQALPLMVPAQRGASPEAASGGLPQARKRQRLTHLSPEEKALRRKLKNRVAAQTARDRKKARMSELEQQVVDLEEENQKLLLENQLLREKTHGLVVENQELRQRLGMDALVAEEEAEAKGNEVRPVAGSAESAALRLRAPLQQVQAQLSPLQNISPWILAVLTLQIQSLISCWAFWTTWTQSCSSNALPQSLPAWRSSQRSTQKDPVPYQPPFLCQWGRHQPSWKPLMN

Test [11] is described as follows: ATG_TAL_CIS: Attagene CIS-FACTORIAL HepG2 Assay for human TAL Basal Promoter (AID 2282966).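 Note: background control endpoint measuring basal TAL promoter reporter mRNA not a specific factor.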 As to conditions: HepG2 Attagene cis-factorial TAL promoter reporter; actives raise or lower the signal. The procedure, abridged: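 Basal-promoter background-control endpoint from a multiplexed HepG2 reporter panel. Cells were exposed 24 h, then reporter mRNA was read by RT-PCR/CE fluorescence and fitted in both directions relative to DMSO.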

Test [12] is described as follows: ATG_GAL4_TRANS: Attagene TRANS-FACTORIAL HepG2 Assay for GAL4 (Internal Marker) (AID 2282976; active = hit-call score of the fitted dose curve at least 0.9, where 1 is the maximum). As to conditions: HepG2 Attagene TRANS GAL4 internal marker reporter. The procedure, abridged:
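Background-control readout: GAL4-UAS reporter transcript in transiently transfected HepG2 cells after 24 h compound exposure. Measured by RT-PCR, 6-FAM primer extension, HpaI digest and capillary electrophoresis; gain-of-signal fit versus DMSO.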

Test [13] has as its target Nuclear receptor subfamily 1 group I member 3 (Homo sapiens) (UniProt Q14994). The test can be described thus: ATG_CAR_TRANS: Attagene TRANS-FACTORIAL HepG2 Assay for human Constitutive Androstane Receptor (CAR) (AID 2282969; active = hit-call score of the fitted dose curve at least 0.9, where 1 is the maximum;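 note: activators raise reporter mRNA above DMSO so AC50 marks induction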). As to conditions: HepG2 Attagene TRANS-FACTORIAL CAR reporter. The procedure, abridged: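 Signal is reporter mRNA induction relative to DMSO, measured 24 h after dosing by RT-PCR with fluorescent primer extension and capillary electrophoresis. Human HepG2 liver cells carried transiently transfected chimeric NR-Gal4/GAL4-UAS reporter constructs.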

The target of test [14] is Estrogen receptor (Homo sapiens) (UniProt P03372). The test can be described thus: ATG_ERa_TRANS: Attagene TRANS-FACTORIAL HepG2 Assay for human Estrogen Receptor alpha (ERa) (AID 2282970; active = hit-call score of the fitted dose curve at least 0.9, where 1 is the maximum). As to conditions: HepG2 Attagene TRANS ERa GAL4 reporter, mRNA. The procedure, abridged: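 Gal4-fusion ERa transactivation, measured as reporter transcript level in transiently transfected HepG2 cells. Exposure 24 h; RT-PCR plus capillary electrophoresis with fluorescence detection.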
Sequence of Estrogen receptor (Homo sapiens) (P03372 whole entry, looked up, the tested form may be a part): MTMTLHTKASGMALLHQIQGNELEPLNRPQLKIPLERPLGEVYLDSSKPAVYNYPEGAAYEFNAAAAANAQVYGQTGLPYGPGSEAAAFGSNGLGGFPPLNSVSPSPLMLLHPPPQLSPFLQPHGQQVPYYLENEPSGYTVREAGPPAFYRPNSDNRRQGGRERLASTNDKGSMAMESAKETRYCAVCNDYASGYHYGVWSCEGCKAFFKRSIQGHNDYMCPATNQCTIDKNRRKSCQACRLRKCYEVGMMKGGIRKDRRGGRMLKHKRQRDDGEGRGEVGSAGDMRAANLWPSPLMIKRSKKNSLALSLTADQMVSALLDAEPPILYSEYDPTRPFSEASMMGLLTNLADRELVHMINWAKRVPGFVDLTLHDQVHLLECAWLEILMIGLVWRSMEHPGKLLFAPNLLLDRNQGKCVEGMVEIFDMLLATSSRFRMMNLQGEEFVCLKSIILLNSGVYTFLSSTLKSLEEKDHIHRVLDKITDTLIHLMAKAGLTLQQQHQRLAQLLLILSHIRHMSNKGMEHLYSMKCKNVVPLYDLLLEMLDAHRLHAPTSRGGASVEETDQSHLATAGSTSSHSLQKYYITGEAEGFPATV

For test [15], the target named is Signal transducer and activator of transcription 3 (Homo sapiens) (UniProt P40763). The test can be described thus: ATG_STAT3_CIS: Attagene CIS-FACTORIAL HepG2 Assay for human Signal Transducer and Activator of Transcription 3 (STAT3) (AID 2282963). To be noted: HepG2, Attagene cis-factorial STAT3 reporter transcription; actives raise or lower the signal. The procedure, abridged: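 Readout is reporter transcript quantified by RT-PCR and capillary electrophoresis, with 6-FAM primer extension and HpaI digestion. Total RNA is taken 24 h after dosing transiently transfected HepG2 carrying cis-regulated reporter units. Bidirectional fit against DMSO.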
Sequence of Signal transducer and activator of transcription 3 (Homo sapiens) (P40763 whole entry, looked up): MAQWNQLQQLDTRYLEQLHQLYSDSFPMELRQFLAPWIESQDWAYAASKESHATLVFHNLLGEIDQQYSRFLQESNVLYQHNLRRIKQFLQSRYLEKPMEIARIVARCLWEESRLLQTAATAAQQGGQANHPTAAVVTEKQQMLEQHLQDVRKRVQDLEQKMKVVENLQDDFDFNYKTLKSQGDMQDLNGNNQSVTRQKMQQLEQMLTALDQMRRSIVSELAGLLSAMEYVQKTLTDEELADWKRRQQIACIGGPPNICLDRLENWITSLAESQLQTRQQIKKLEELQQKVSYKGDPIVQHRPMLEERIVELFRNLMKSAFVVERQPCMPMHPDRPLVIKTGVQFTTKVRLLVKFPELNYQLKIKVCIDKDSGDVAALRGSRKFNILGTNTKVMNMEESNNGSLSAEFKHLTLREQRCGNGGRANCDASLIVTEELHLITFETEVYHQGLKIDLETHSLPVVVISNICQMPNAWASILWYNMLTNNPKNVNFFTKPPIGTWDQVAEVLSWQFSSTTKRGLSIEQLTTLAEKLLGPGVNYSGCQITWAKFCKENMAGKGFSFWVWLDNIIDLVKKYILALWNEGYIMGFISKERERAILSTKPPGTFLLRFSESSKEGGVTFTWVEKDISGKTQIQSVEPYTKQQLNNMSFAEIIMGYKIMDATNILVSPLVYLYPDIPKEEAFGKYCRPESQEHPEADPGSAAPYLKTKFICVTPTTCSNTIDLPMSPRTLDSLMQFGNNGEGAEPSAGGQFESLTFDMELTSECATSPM

Test [16] has as its target Steroid hormone receptor ERR1 (Homo sapiens) (UniProt P11474). Nature of the test: ATG_ERRa_TRANS: Attagene TRANS-FACTORIAL HepG2 Assay for human Estrogen-Related Receptor alpha (ERRa) (AID 2282971; active = hit-call score of the fitted dose curve at least 0.9, where 1 is the maximum). To be noted: HepG2 Attagene TRANS reporter, ERRa transactivation. The procedure, abridged:
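HepG2 cells transiently transfected with GAL4-UAS reporter units and chimeric NR-Gal4 constructs; after 24 hour compound incubation, reporter mRNA quantified by RT-PCR, fluorescent labelling and capillary electrophoresis, gain of signal versus DMSO.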

The target in test [17] is Bile acid receptor (Homo sapiens) (UniProt Q96RI1). Nature of the test: ATG_FXR_TRANS: Attagene TRANS-FACTORIAL HepG2 Assay for Farnesoid X Receptor (FXR) (AID 2282979; active = hit-call score of the fitted dose curve at least 0.9, where 1 is the maximum;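 note: hits raise reporter mRNA above DMSO so AC50 marks FXR activation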). As to conditions: HepG2 Attagene TRANS FXR-GAL4 reporter transcription. The procedure, abridged: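 HepG2 cells were transiently transfected with GAL4-UAS reporters driven by chimeric NR-Gal4 proteins and dosed for 24 h. Reporter mRNA was quantified by RT-PCR, fluorescent labelling, HpaI digestion and capillary electrophoresis, with gain of signal scored versus DMSO.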
Sequence of Bile acid receptor (Homo sapiens) (Q96RI1 whole entry, looked up, the tested form may be a part): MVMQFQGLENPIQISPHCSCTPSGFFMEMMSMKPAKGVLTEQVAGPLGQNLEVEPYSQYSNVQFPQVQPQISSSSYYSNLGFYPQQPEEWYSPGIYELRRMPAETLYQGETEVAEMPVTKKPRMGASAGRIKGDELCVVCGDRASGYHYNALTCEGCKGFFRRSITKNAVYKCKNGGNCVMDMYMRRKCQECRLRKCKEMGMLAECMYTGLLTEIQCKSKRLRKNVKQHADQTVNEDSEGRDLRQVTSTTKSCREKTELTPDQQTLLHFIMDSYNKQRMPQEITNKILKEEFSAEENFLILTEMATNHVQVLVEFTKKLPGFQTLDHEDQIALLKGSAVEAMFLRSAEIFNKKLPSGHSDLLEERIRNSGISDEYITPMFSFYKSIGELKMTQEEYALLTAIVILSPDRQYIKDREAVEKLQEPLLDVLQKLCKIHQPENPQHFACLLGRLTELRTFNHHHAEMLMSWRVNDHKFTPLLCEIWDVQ

The target of test [18] is Estrogen-related receptor gamma (Homo sapiens) (UniProt P62508). Nature of the test: ATG_ERRg_TRANS: Attagene TRANS-FACTORIAL HepG2 Assay for human Estrogen-Related Receptor gamma (ERRg) (AID 2282977; active = hit-call score of the fitted dose curve at least 0.9, where 1 is the maximum;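 note: hits increase reporter signal over DMSO so potencies reflect activators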). To be noted: HepG2 Attagene TRANS reporter, ERRg transactivation. The procedure, abridged: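 Induction of reporter transcripts through a chimeric NR-Gal4 protein is quantified in transfected human HepG2 liver cells after 24 h chemical exposure, using RT-PCR with capillary electrophoresis detection and DMSO as baseline.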
Sequence of Estrogen-related receptor gamma (Homo sapiens) (P62508 whole entry, looked up, the tested form may be a part): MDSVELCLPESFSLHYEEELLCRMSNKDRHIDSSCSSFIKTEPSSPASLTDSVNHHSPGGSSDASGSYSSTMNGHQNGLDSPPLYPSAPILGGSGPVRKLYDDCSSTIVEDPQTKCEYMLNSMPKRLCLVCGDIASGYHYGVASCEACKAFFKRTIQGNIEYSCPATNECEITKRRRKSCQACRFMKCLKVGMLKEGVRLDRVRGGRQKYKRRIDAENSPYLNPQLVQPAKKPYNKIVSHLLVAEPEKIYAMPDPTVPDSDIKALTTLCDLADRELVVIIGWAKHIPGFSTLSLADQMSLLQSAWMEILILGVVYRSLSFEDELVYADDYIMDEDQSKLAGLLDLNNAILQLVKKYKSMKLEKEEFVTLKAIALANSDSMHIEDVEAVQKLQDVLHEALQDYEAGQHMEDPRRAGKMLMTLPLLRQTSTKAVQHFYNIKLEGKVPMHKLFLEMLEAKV

Test [19] is described as follows: ATG_M_19_TRANS: Attagene TRANS-FACTORIAL HepG2 Assay for M19 Transcription Factor (Internal Marker) (AID 2282974; active = hit-call score of the fitted dose curve at least 0.9, where 1 is the maximum). As to conditions: HepG2 Attagene TRANS-FACTORIAL M19 internal marker reporter. The procedure, abridged: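 Gain-of-signal in reporter mRNA, relative to DMSO, was scored from capillary electrophoresis fluorescence. HepG2 cells carried transiently transfected multiple reporter transcription units and were incubated with test chemicals for 24 h.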

“And” between values parts separate entries of the source, which are not always exact repeats. Equal values may be shown once. Records with an inconclusive call do not appear. Some compounds were tested as several samples or in several runs, with calls that do not always agree. The source made the active and inactive calls. Rule for the calls, unless noted: active = hit-call score of the fitted dose curve at least 0.9, where 1 is the maximum; inactive = score below 0.9.

Sequence of Transcription factor Sp1 (Homo sapiens) (P08047 whole entry, looked up): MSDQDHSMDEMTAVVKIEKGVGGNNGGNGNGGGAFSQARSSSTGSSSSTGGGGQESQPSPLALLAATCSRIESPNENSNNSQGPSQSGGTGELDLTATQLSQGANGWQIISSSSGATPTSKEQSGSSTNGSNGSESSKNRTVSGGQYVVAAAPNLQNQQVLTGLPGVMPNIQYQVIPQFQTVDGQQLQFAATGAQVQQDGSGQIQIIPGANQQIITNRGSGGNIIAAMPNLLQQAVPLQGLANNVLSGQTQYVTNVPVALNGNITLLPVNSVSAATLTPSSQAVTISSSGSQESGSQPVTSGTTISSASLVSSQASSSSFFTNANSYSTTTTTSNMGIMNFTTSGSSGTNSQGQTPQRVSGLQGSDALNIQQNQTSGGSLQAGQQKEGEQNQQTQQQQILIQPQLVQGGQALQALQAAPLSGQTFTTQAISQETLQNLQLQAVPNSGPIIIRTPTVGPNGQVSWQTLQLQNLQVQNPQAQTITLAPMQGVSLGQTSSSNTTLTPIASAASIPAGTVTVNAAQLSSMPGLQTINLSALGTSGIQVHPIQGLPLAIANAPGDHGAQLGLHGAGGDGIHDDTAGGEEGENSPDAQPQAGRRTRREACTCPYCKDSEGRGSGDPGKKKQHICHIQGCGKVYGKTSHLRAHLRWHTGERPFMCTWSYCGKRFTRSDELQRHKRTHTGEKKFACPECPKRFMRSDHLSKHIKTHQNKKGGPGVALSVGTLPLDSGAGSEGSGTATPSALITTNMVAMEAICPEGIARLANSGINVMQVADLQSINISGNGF
Sequence of Nuclear receptor subfamily 1 group I member 3 (Homo sapiens) (Q14994 whole entry, looked up, the tested form may be a part): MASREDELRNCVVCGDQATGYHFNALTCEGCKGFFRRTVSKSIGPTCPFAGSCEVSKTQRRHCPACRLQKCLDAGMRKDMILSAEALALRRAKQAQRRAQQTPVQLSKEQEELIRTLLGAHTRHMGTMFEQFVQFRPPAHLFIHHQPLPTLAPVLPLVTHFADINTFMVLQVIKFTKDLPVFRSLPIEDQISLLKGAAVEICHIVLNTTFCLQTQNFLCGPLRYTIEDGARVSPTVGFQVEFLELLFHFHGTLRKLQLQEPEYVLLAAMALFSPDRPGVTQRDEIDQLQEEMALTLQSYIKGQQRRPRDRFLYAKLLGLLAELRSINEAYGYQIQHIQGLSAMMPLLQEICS
Sequence of Steroid hormone receptor ERR1 (Homo sapiens) (P11474 whole entry, looked up, the tested form may be a part): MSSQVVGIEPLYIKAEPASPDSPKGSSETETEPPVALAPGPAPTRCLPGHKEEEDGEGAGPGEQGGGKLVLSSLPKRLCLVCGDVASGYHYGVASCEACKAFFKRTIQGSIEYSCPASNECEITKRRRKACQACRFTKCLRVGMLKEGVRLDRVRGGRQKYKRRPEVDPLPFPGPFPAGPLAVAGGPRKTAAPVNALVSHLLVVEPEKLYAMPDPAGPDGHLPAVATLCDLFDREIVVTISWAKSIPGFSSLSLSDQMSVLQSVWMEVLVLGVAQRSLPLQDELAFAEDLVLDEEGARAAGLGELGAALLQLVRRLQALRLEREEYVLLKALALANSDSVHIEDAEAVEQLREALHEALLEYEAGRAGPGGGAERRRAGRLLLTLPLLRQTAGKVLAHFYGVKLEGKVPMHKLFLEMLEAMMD

Take `CCOP(=O)(CN(CCO)CCO)OCC`: the call in test [1], in test [2], in test [3], in [4], in [5] and in test [6] was inactive. The result in test [7], in test [8], in [9] and in test [10] was inactive.
Turning to `OCC(O)CCl` (stereo unspecified), the molecule was classed as inactive in [1], in test [2], in [4], in test [5], in [7] and in test [11]. Further, the molecule was called inactive in [8], in test [9], in test [10] and in test [12].
With `CNC(=O)O/N=C/C(C)(C)S(C)=O` (stereo unspecified), the molecule was called inactive in test [1], in test [2], in test [3], in test [4], in [5] and in [6]. For the same molecule, the molecule was called inactive in [7], in [8], in [9], in [13], in test [14] and in test [10]. Moreover, in test [12], the result was inactive.
On to `COC[C@H](C)N(C(=O)CCl)c1c(C)csc1C`, for which the molecule was classed as inactive in test [1], in test [2], in [4], in [5], in test [15] and in [6]. Besides, the call in [7], in [8], in test [14], in test [16], in test [10] and in test [17] was inactive. Besides, in test [9], the half-maximal activity concentration (AC50) (commonly the concentration at which the activity in the assay is half-maximal) was 47.3 µM (active).
Consider `c1cc[c]([Hg][c]2ccccc2)cc1`, for which the outcome in [1], in test [5], in test [15], in test [6], in test [7] and in test [11] was inactive. The molecule was classed as inactive in test [8], in test [14] and in [17]. Besides, the AC50 in [2] is 25.6 µM (active); in test [4], 24.5 µM (active); in test [9], 27.3 µM (active); in test [10], 18.7 µM (active).
As for `CCOC(=O)/C=C(C)/C=C/C[C@@H](C)CCCC(C)C`, the result in test [1], in [3], in test [4], in [6], in test [7] and in test [11] was inactive. Further, the result in test [9], in test [10] and in [12] was inactive. Also, the AC50 was 124 µM (active) in [5], 176 µM (active) in test [15] and 47.4 µM (active) in test [8].
For `ClC1(Cl)C2(Cl)C3(Cl)C4(Cl)C(Cl)(Cl)C5(Cl)C3(Cl)C1(Cl)C5(Cl)C24Cl` (stereo unspecified), the molecule was classed as inactive in [1], in test [3], in test [4], in test [5], in [15] and in [6]. Also, the outcome in test [7], in test [8], in test [9], in test [10], in test [12] and in test [18] was inactive. In test [17], the molecule was classed as inactive.
As for `O=C(O)C(F)(F)C(F)(F)C(F)(F)C(F)(F)C(F)(F)C(F)(F)C(F)(F)C(F)(F)C(F)(F)C(F)(F)F`, the AC50 in [2] is 24.2 µM (active); in [7] it was 31.9 µM (active) and 13.1 µM (active); in [8], 105 µM (active) and 13.4 µM (active); in test [9] it was 25.7 µM (active) and 16.8 µM (active); in test [10], 26.7 µM (active). The molecule was classed as inactive in test [2], in [4], in test [5], in test [15], in test [6] and in test [13]. In addition, the molecule was called inactive in test [16], in test [10], in test [19], in test [18] and in [17].
On to `C[C@@H](Oc1ccc(Cl)cc1Cl)C(=O)O`, for which the outcome in test [2], in test [4], in test [5], in [6], in test [7] and in test [11] was inactive. The molecule was called inactive in [8], in test [9], in [10], in test [19] and in test [12].

These data come from PubChem BioAssay (EPA / NIEHS).
